Screening results (PubChem)
A selection: hits, their analogues and other compounds. The true share with any hit is near 6.8%.
T cruzi growth-1: T. cruzi intracellular proliferation inhibitors, primary screen, cell-based, beta-gal Tulahuen parasites, NIH3T3 host, luminescence; 77,000 tested, 5.9% active; inhibition, % at 8.34 µM; T. cruzi beta-gal in NIH3T3, GalScreen luminescence, 90 h;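 active = mean inhibition above about 93%, with at least 55% of replicates each passing it, limit read from the data, passing the limit was not always enough; inconclusive = only one of those two conditions holds; inactive = neither condition holds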
Pf Dd2 growth: P. falciparum Dd2 growth inhibitors, primary screen, SYBR Green fluorescence, single dose replicates; 72 h; hits give low values; activity change, % at 10 µM; 94,000 tested, 2.3% active; in the data active = activity change below about -80%; inconclusive = no clear call, values can overlap the other calls
C diff HTS: C. difficile growth inhibitors, primary screen, HTS; Clostridium difficile clinical isolate growth, OD600, 24 h; hits give low values; growth activity, negative = inhibition, % at 16 µg/mL (by protocol); AID 1259249, 2017; 86,000 tested, 0.25% active;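 active = mean growth activity at or below -80% and every replicate also at or below -80%; inconclusive = mean at or below -80% but some replicate above -80%; inactive = mean growth activity above -80%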;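 note: 0% = DMSO wells and -100% = levofloxacin 16 µg/mL wells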
T cruzi growth-2: T. cruzi intracellular proliferation inhibitors, confirmation, cell-based, NIH3T3 host, beta-gal parasite, luminescence, cherry-pick; 5,600 tested, 72% active; shares compounds with T cruzi growth-1; T. cruzi beta-gal in NIH3T3, GalScreen luminescence, 90 h; inhibition, % at 8.35 µM;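 active = mean replicate inhibition above about 95% and at least 55% of replicates individually reaching it, limit read from the data; inconclusive = only one of the two criteria is met; inactive = neither criterion is met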
T cruzi growth-3: inhibitors of intracellular T. cruzi replication, confirmation, NIH3T3 host cells, beta-gal parasites, cherry-pick, set 2. shares compounds with T cruzi growth-1. T. cruzi beta-gal in NIH3T3, GalScreen luminescence, 90 h. inhibition, % at 2.09 µM. 5,600 tested, 21% active. AID 651740, 2012;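 active = mean inhibition above about 95%, with at least 55% of replicates also reaching it, limit read from the data; inconclusive = meets just one of the two conditions; inactive = meets neither condition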;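 note: plate controls were neutral control median for no effect and positive control median for full effect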
NIH3T3 tox: cytotoxicity in mouse NIH/3T3 fibroblasts, confirmation, cytotoxicity control for T. cruzi proliferation inhibitor project, cell-based, cherry-pick, single point. cytotoxicity (signal decrease), % at 8.35 µM. shares compounds with T cruzi growth-1. NIH/3T3 viability, CellTiter-Glo ATP luminescence, 90 h. 5,600 tested, 14% active;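 active = mean signal decrease across replicates above about 35% based on untreated-well scatter, with enough replicates individually passing, limit read from the data; inconclusive = no rule stated though some were filed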;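 note: 0% = median of neutral control wells and 100% = median of positive control wells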
3T3 cytotox 2: NIH/3T3 fibroblast cytotoxicity, confirmation, cytotoxicity control, cell-based, cherry-pick, single point, set 2; shares compounds with T cruzi growth-1; NIH/3T3 viability, CellTiter-Glo ATP luminescence, 90 h; 5,600 tested, 56% active; inhibition, % at 24.9 µM;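 active = mean loss of cell viability signal at or above a set limit, and enough replicates individually reaching it; inconclusive = meets only the mean limit or only the replicate share; inactive = meets neither condition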;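 note: 0% = median of neutral control wells and 100% = median of positive control wells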
Active calls of the source: *; ? = inconclusive; . = no result shown; + = active, no number.

SMILES	T cruzi growth-1	Pf Dd2 growth	C diff HTS	T cruzi growth-2	T cruzi growth-3	NIH3T3 tox	3T3 cytotox 2
C[C@H](CO)N1C[C@H](C)[C@H](CN(C)Cc2ccc(Oc3ccccc3)cc2)Oc2ccc(N(C)C)cc2C1=O	98*	-11	5	?	8	-6	101*
CC(C)NC(=O)Nc1ccc2c(c1)CC(=O)N([C@H](C)CO)C[C@H](C)[C@@H](CN(C)C(=O)Nc1ccccc1)O2	22	-6	-12	.	.	.	.
COc1ccc2c3c([nH]c2c1)[C@H](CO)N(S(C)(=O)=O)CC31CN(C(=O)c2ccncc2)C1	.	46	-11	.	.	.	.
C[C@H]1CN([C@@H](C)CO)S(=O)(=O)c2ccc(C#Cc3cccc(F)c3)cc2O[C@@H]1CN(C)S(=O)(=O)c1ccccc1F	104*	-69	4	104*	103*	23	60*
C[C@H](CO)N1C[C@H](C)[C@H](CN(C)Cc2ccc(C(F)(F)F)cc2)Oc2c(NC(=O)c3ccncc3)cccc2C1=O	?	-13	0	91	92	20	19
COCCNC(=O)C[C@H]1C[C@@H]2c3cc(N(C)C)ccc3O[C@@H]2[C@@H](CO)O1	.	30	3	.	.	.	.
N#Cc1cccc(-c2ccc3c(c2)[C@H]2[C@H](CCN2S(=O)(=O)c2cccc(F)c2)[C@H](CO)N3)c1	103*	42	-7	99*	27	10	?
OC[C@@H]1[C@@H](c2ccc(-c3cccnc3)cc2)[C@H]2CN(CC3CC3)CCCCN12	44	-49	9	.	.	.	.
COCC(=O)Nc1ccc2c(c1)[C@H]1C[C@@H](CC(=O)NCc3ccccc3F)O[C@@H](CO)[C@H]1O2	14	-2	.	.	.	.	.
C[C@@H](NC(=O)C[C@@H]1CC[C@@H](NS(=O)(=O)c2cccc(F)c2)[C@H](CO)O1)c1ccccc1	54	-2	1	.	.	.	.
C[C@@H]1CN([C@@H](C)CO)C(=O)CCCn2cc(nn2)CO[C@H]1CN(C)Cc1ccc(Cl)c(Cl)c1	135*	8	-6	77	74	-30	0
C[C@@H]1CCCCO[C@H](CN(C)Cc2ccc(Cl)c(Cl)c2)[C@@H](C)CN([C@H](C)CO)C(=O)c2cc(NC(=O)C3CCCCC3)ccc2O1	92	-22	4	.	.	.	.
COc1ccc(C#Cc2ccc([C@H]3[C@H](CO)N4CCCCN(Cc5ccncc5)C[C@@H]34)cc2)cc1	90*	-58	-10	109*	85	49*	105*
O=C(Nc1ccc(F)cc1)N[C@@H]1CC[C@@H](CCn2cc(C3(O)CCCC3)nn2)O[C@@H]1CO	3	-52	-2	.	.	.	.
C[C@@H]1CN([C@H](C)CO)C(=O)c2cc(N(C)C)ccc2O[C@@H](C)CCCCO[C@H]1CN(C)C(=O)Nc1cccc2ccccc12	-50	.	-3	.	.	.	.
C[C@@H]1CN([C@H](C)CO)C(=O)Cc2cc(NC(=O)CCCCCC(=O)Nc3ccccc3N)ccc2O[C@H]1CN(C)Cc1ccccc1	21	-53	-12	.	.	.	.
CCC(=O)N(C)C[C@H]1Oc2cc(C#CCC(C)C)ccc2S(=O)(=O)N([C@H](C)CO)C[C@@H]1C	55	-11	-2	.	.	.	.
C/C=C/c1ccc([C@H]2[C@@H](CO)N3CCCCN(S(=O)(=O)c4ccc(F)cc4)C[C@H]23)cc1	?	-71	33	108*	39	12	103*
COc1ccccc1-c1ccc2c(c1)O[C@H](CN(C)C)[C@@H](C)CN([C@@H](C)CO)S2(=O)=O	106*	-7	-8	98*	36	13	46*
